These results are taken from PubChem BioAssay (EPA / NIEHS).

Results filed as inconclusive are left out. Calls of active or inactive are those of the source. The calls were made as follows, unless noted: active = hit-call score of the fitted dose curve at least 0.9, where 1 is the maximum; inconclusive = response in the unintended direction; inactive = score below 0.9.

Read-out in experiment [1]: X-box binding protein 1 (XBP1), XBP1 (gene 7494)
Kind of experiment: LTEA_HepaRG_XBP1: Life Technologies and Expression Analysis (LTEA) Assay for X-box binding protein 1 (XBP1) using HepaRG (AID 2283540; active = hit-call score of the fitted dose curve at least 0.9, where 1 is the maximum; inactive = score below 0.9). The following applies: mRNA level, 48 h; actives raise or lower the signal. An outline of the steps: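 Differentiated human HepaRG cells in serum-free induction medium were exposed in duplicate for 48 h to eight half-log concentrations up to 100 uM in 0.5% DMSO. XBP1 mRNA was quantified by qRT-PCR, normalised to ACTB, GAPDH and POLR2A, with bidirectional fitting against DMSO.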

Experiment [2] is described as follows: LTEA_HepaRG_LDH_cytotoxicity: Cytotoxicity Assessment in the Life Technologies and Expression Analysis (LTEA) Assay (AID 2283563).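 As to AC50: LDH activity released into spent culture medium as a marker of cell death.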 An outline of the steps:
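Differentiated human HepaRG cells, plated 48 h beforehand, were switched to serum-free induction medium and exposed for 48 h to eight half-log concentrations (top 100 uM) in 0.5% DMSO. LDH was measured in spent medium; activity was fitted relative to DMSO vehicle.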

Experiment [3] can be described thus: TOX21_p53_BLA_p2_viability: Viability Assessment in the Tox21 HCT-116 p53 Agonism Beta-lactamase Assay, Phase 2 (AID 2283591).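 Also: compound exposure lasted 16 h at 37 °C; actives lower the ATP signal meaning cytotoxicity.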 An outline of the steps: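 HCT-116 p53-bla cells (4000/well) rested 5 h at 37C, then received compounds in DMSO (217-fold dilution) for 16 h at 37C, 5% CO2. After the CCF4 read, CellTiter-Glo was added; ATP luminescence was read after 30 min at room temperature.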

Experiment [4] has as its target Cellular tumor antigen p53 (Homo sapiens) (UniProt P04637). Kind of experiment: TOX21_p53_BLA_p2_ratio: Tox21 HCT-116 p53 Agonism Beta-lactamase Assay, Ratio, Phase 2 (AID 2283592). An outline of the steps:
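HCT116 cells carrying a p53-responsive beta-lactamase reporter were plated, incubated 5 h at 37C, then dosed with compounds in DMSO (217-fold dilution) for 16 h. CCF4-AM substrate was added for 2 h at room temperature; the 460/530 nm emission ratio gave gain-of-signal activity relative to DMSO.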

Experiment [5] can be described thus: TOX21_p53_BLA_p3_viability: Viability Assessment in the Tox21 HCT-116 p53 Agonism Beta-lactamase Assay, Phase 3 (AID 2283593).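 Also: cells exposed to compound for 16 h before reading.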 The gist of the method:
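HCT-116 cells (4000/well) rested 5 h at 37C, then got DMSO compounds by pin tool (217-fold dilution) for 16 h at 37C, 5% CO2. After the bla read, CellTiter-Glo was added and luminescence read at 30 min, room temperature.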

The target in experiment [6] is Cellular tumor antigen p53 (Homo sapiens) (UniProt P04637). Kind of experiment: TOX21_p53_BLA_p3_ratio: Tox21 HCT-116 p53 Agonism Beta-lactamase Assay, Ratio, Phase 3 (AID 2283596). An outline of the steps: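 HCT116 p53-bla cells (4000/well) given compound in DMSO (217-fold dilution) after 5 h, incubated 16 h at 37C. CCF4-AM substrate 2 h at room temperature; 460/530 nm emission ratio, gain fitted against DMSO.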
Chain of Cellular tumor antigen p53 (Homo sapiens) (P04637 whole entry, looked up): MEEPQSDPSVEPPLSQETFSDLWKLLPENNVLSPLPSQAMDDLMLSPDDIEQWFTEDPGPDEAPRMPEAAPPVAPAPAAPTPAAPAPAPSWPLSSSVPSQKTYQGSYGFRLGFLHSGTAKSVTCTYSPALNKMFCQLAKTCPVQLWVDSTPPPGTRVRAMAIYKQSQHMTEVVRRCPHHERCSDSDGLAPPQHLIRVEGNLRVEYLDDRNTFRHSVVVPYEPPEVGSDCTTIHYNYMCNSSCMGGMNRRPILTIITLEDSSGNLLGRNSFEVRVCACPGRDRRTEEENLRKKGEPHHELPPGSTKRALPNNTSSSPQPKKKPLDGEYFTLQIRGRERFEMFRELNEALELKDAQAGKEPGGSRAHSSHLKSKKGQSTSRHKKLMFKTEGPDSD

The nature of experiment [7]: TOX21_p53_BLA_p4_viability: Viability Assessment in the Tox21 HCT-116 p53 Agonism Beta-lactamase Assay, Phase 4 (AID 2283597).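 Also: hits lower the luminescence signal meaning cytotoxicity.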 An outline of the steps:
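HCT116 p53-bla cells (4000/well) rested 5 h at 37C, then received compounds in DMSO (217-fold dilution) for 16 h at 37C, 5% CO2. CellTiter-Glo was added after the CCF4-AM read, and luminescence was read after 30 min at room temperature.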

Experiment [8] has as its target Cellular tumor antigen p53 (Homo sapiens) (UniProt P04637). Kind of experiment: TOX21_p53_BLA_p5_ratio: Tox21 HCT-116 p53 Agonism Beta-lactamase Assay, Ratio, Phase 5 (AID 2283599). An outline of the steps: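 HCT-116 cells carrying a p53-inducible beta-lactamase reporter were seeded at 4000 cells/well and dosed after 5 h with compound in DMSO (217-fold dilution). After 16 h at 37C, CCF4-AM substrate was added for 2 h, and the 460/530 nm emission ratio was scored as gain-of-signal versus DMSO.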

Experiment [9] can be described thus: TOX21_p53_BLA_p5_viability: Viability Assessment in the Tox21 HCT-116 p53 Agonism Beta-lactamase Assay, Phase 5 (AID 2283600). An outline of the steps: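 Cells were plated at 4000/well, rested 5 h at 37C, then given compounds in DMSO (217-fold dilution) for 16 h at 37C, 5% CO2. Following the CCF4-AM beta-lactamase read, CellTiter-Glo was added and luminescence was read after 30 min at room temperature.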

Experiment [10] has as its target Cellular tumor antigen p53 (Homo sapiens) (UniProt P04637). Kind of experiment: TOX21_p53_BLA_p4_ratio: Tox21 HCT-116 p53 Agonism Beta-lactamase Assay, Ratio, Phase 4 (AID 2283601). An outline of the steps: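 HCT116 cells carrying an inducible beta-lactamase reporter were plated at 4000 cells/well, rested 5 h, then exposed to compounds in DMSO (217-fold dilution) for 16 h at 37C. CCF4-AM substrate was loaded 2 h at room temperature; 460/530 nm emission ratio scored gain-of-signal versus DMSO.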

Experiment [11] in a line: Tanguay_ZF_120hpf_MORT_legacy: (Legacy) Oregon State University Tanguay Lab 120 Hour Post-fertilization zebrafish Assay for Mortality (AID 2283633).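 As to AC50: fitted as increase in binary mortality versus DMSO negative control.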 The gist of the method:
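Dechorionated Tropical 5D wild-type zebrafish embryos, one per well from 6 hpf, were statically exposed at 28C in the dark until 120 hpf (0.64% DMSO final). Mortality was scored as present/absent by brightfield microscopy, fitted positively versus DMSO.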

The nature of experiment [12]: Tanguay_ZF_120hpf_YSE_legacy: (Legacy) Oregon State University Tanguay Lab 120 Hour Post-fertilization zebrafish Assay for Yolk Sac Edema (AID 2283634).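 As to AC50: actives raise the incidence of yolk sac edema above the DMSO baseline.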 The gist of the method:
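Tropical 5D wild-type embryos, dechorionated with pronase at 4 hpf, were exposed singly from 6 hpf to 120 hpf under static, sealed, dark conditions at 28C with 0.64% DMSO final. Yolk sac edema was scored present/absent by brightfield microscopy.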

A short description of experiment [13]: Tanguay_ZF_120hpf_AXIS_legacy: (Legacy) Oregon State University Tanguay Lab 120 Hour Post-fertilization zebrafish Assay for Body Axis Malformation (AID 2283635).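 As to AC50: potency for an increased fraction of larvae scored with body axis malformation.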 An outline of the steps: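 Tropical 5D wild-type zebrafish embryos, dechorionated with pronase at 4 hpf, were placed singly in wells at 6 hpf and exposed statically to test chemical (0.64% DMSO final) at 28C until 120 hpf, then scored by brightfield for body axis defects.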

Experiment [14] can be described thus: Tanguay_ZF_120hpf_EYE_legacy: (Legacy) Oregon State University Tanguay Lab 120 Hour Post-fertilization zebrafish Assay for Eye Malformation (AID 2283636).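 Also: binary presence or absence of eye malformation scored by brightfield in 120 hpf larvae.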 The gist of the method: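 Dechorionated wild-type Tropical 5D zebrafish embryos were exposed statically from 6 hpf, one per well, to 120 hpf at 28C in sealed, foil-covered plates with 0.64% DMSO. Eye malformation was scored present/absent by brightfield microscopy against DMSO controls.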

Experiment [15] can be described thus: Tanguay_ZF_120hpf_SNOU_legacy: (Legacy) Oregon State University Tanguay Lab 120 Hour Post-fertilization zebrafish Assay for Snout Malformation (AID 2283637). An outline of the steps:
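Tropical 5D wild-type zebrafish embryos, dechorionated with pronase at 4 hpf, were exposed singly from 6 hpf to 120 hpf statically at 28C in 0.64% DMSO. Snout malformation was scored present/absent by brightfield microscopy, fitted against DMSO.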

Experiment [16] is described as follows: Tanguay_ZF_120hpf_JAW_legacy: (Legacy) Oregon State University Tanguay Lab 120 Hour Post-fertilization zebrafish Assay for Jaw Malformation (AID 2283638).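 As to AC50: active means more embryos with jaw malformation than DMSO controls.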 An outline of the steps: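 Tropical 5D wild-type embryos, dechorionated with pronase at 4 hpf, were placed singly per well at 6 hpf and statically exposed at 28C until 120 hpf (0.64% DMSO final). Jaw malformation scored as present/absent by brightfield microscopy at 120 hpf, analyzed relative to DMSO.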

Experiment [17] can be described thus: Tanguay_ZF_120hpf_OTIC_legacy: (Legacy) Oregon State University Tanguay Lab 120 Hour Post-fertilization zebrafish Assay for Otic Vesicle Malformation (AID 2283639). An outline of the steps: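 Embryos from 5D wild-type adults exposed in plates; DMSO 0.64% v/v final. Sealed, light-protected, 28C, static to 120 hpf. Otic vesicle malformation recorded as binary endpoint; gain-of-signal fitted vs DMSO.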

Experiment [18] is described as follows: Tanguay_ZF_120hpf_PE_legacy: (Legacy) Oregon State University Tanguay Lab 120 Hour Post-fertilization zebrafish Assay for Pericardial Edema (AID 2283640).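 As to AC50: potency for increased incidence of pericardial edema versus DMSO baseline.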 The gist of the method: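 Tropical 5D wild-type zebrafish embryos were exposed statically to 120 hpf at 28C, sealed and foil-covered, in 0.64% DMSO final. Pericardial edema was scored present/absent by brightfield microscopy; dead embryos were not scored.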

Experiment [19] in a line: Tanguay_ZF_120hpf_BRAI_legacy: (Legacy) Oregon State University Tanguay Lab 120 Hour Post-fertilization zebrafish Assay for Brain Malformation (AID 2283641). An outline of the steps: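 Tropical 5D wild-type zebrafish embryos were exposed statically in sealed, foil-covered plates at 28C until 120 hpf, with 0.64% (vol/vol) final DMSO. Brain malformation was scored present/absent by brightfield microscopy, relative to DMSO baseline.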

The nature of experiment [20]: ATG_XTT_Cytotoxicity: Cytotoxicity Assessment in the Attagene TRANS-FACTORIAL HepG2 Assay (AID 2283584). The gist of the method:
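HepG2 human liver cells, transiently transfected with multiple GAL4-UAS reporter units, were dosed and read at 24 h by XTT as cell number. Loss of signal was fitted relative to DMSO negative control baseline.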

As usually defined, the AC50 is the concentration giving half of the maximal activity seen. On to `CN1C(=O)N(c2ccccc2Br)Cc2cnc(Nc3ccc4c(c3)OCC(CO)O4)nc21` (stereo not given), for which the outcome in experiment [1], in [5], in experiment [9], in experiment [11], in experiment [17] and in experiment [19] was inactive. In addition, the AC50 is 67.9 µM (active) in experiment [2]; 70.4 µM (active) in experiment [3]; 4.26 µM (active) in experiment [4]; 13.8 µM (active) in experiment [6]; 46.1 µM (active) in experiment [7]; 13.6 µM (active) in [8]. Besides, the AC50 was 14.2 µM (active) in experiment [10]; 3.4 µM (active) in [12]; 2.03 µM (active) in experiment [13]; 3.44 µM (active) in experiment [14]; 2.27 µM (active) in experiment [15]; 0.972 µM (active) in [16]. Moreover, in experiment [18], the AC50 was 2.66 µM (active).

`CN(C[C@@H](CC[N+]12CCC(C3CCCCC3)(CC1)CC2)c1ccc(Cl)c(Cl)c1)C(=O)c1cc(C(F)(F)F)cc(C(F)(F)F)c1`: the call in experiment [1], in experiment [12], in experiment [13], in experiment [14], in [16] and in experiment [17] was inactive. The compound was classed as inactive in experiment [18] and in experiment [19]. For the same compound, the AC50 was 26.6 µM (active) in [2]; 25.9 µM (active) in [3]; 64.8 µM (active) in experiment [4]; 58.7 µM (active) in [5]; 87 µM (active) in experiment [6]; 14.8 µM (active) in experiment [7]. For the same compound, the AC50 in experiment [8] was 77.8 µM (active); in [9] it was 46.8 µM (active); in experiment [10], 27.5 µM (active); in experiment [11] it was 25.5 µM (active).

Turning to `CCCOC(=O)c1cc(O)c(O)c(O)c1`, the compound was called inactive in experiment [1], in [2], in experiment [3], in experiment [4], in experiment [5] and in [6]. The result in experiment [7], in experiment [8], in experiment [9], in experiment [10], in experiment [12] and in experiment [13] was inactive. In addition, the outcome in experiment [14], in experiment [16], in experiment [17], in experiment [18] and in experiment [19] was inactive.

With `CC1(C)NC(=O)N(c2ccc([N+](=O)[O-])c(C(F)(F)F)c2)C1=O`, the outcome in experiment [1], in [2], in experiment [20], in [3], in experiment [4] and in experiment [5] was inactive. Further, the result in [6], in experiment [7], in experiment [8], in [9], in experiment [10] and in experiment [12] was inactive. Also, the result in experiment [14], in experiment [16], in [17], in [18] and in experiment [19] was inactive.

Take `CCCCCCCCCC(=O)O`: the call in experiment [1], in experiment [2], in [3], in experiment [4], in experiment [5] and in experiment [6] was inactive. Also, the compound was classed as inactive in [7], in experiment [8], in [9], in experiment [10], in [11] and in [12]. Besides, the compound was called inactive in experiment [13], in [14], in [16], in [18] and in experiment [19].

With `Cc1oc2c(NC(=O)c3c(Cl)cccc3Cl)cccc2c1C(C)(C)O`, the result in experiment [20] was inactive.

In the case of `O=C(O)c1ccccc1C(=O)OCc1ccccc1`, in experiment [20], the compound was classed as inactive.
